# Test results: the supplement of paper PMC11732987, “Enantioselective OTUD7B fragment discovery through chemoproteomics screening and high-throughput optimisation” (Communications Chemistry, 2025)
# Unmarked numbers belong to inactive results.
# What was measured:
# Assay in all cases: log2 ratio of Biotin-Ahx-Ub-VS probe labelling (fragment/DMSO); higher = less target engagement (more negative = stronger competition), active = hit call of the paper (q ≤ 0.05, log2 ratio ≤ -1)
# Settings in all cases: compound concentration: 200 uM; treatment time: 3 h
# USP19 = target: T1, USP19 (UniProt O94966)
# T1 sequence (whole entry): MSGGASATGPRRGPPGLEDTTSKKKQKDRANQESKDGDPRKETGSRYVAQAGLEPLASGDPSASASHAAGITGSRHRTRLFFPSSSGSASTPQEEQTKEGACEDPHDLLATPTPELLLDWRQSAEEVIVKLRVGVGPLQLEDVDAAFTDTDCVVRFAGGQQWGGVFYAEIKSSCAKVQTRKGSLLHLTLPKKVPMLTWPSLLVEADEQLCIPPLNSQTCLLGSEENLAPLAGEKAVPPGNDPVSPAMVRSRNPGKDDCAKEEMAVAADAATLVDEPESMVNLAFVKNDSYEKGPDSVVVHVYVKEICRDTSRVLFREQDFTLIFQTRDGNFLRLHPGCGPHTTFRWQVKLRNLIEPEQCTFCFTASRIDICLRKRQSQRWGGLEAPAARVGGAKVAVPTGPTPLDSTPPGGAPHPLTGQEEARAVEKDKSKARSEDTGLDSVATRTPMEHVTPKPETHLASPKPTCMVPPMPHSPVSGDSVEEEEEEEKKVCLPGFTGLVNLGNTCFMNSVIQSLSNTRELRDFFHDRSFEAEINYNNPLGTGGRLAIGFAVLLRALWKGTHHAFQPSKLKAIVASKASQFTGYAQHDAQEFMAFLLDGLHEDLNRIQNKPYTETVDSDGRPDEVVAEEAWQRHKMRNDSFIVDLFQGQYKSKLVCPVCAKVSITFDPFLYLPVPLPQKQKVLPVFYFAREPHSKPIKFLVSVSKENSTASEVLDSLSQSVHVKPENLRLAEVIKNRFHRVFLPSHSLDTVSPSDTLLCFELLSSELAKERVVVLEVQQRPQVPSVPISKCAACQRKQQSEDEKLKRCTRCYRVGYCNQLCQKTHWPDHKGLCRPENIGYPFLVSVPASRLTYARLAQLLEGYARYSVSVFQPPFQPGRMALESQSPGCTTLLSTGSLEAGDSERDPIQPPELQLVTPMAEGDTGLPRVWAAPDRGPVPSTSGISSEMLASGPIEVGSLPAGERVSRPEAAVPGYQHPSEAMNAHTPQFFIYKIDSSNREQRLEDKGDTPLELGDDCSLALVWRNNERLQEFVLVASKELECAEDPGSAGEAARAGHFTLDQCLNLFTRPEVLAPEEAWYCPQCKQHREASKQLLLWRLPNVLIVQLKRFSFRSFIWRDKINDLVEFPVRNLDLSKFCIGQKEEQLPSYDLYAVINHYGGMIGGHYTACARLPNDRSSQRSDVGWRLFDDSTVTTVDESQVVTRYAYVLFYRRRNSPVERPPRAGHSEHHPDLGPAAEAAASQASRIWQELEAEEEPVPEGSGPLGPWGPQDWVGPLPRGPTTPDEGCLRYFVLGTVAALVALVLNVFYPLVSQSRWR
# Summary of the method: (§1)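 HEK293T lysate (495 µg per sample, in Tris/CHAPS/IGEPAL buffer with protease inhibitors) was exposed in triplicate for 3 h to fragment at 200 µM or to vehicle, then to Biotin-Ahx-Ub-VS at 0.5 µM final for 1 h. Labelled DUBs were enriched on NeutrAvidin, digested with LysC and trypsin, and analysed by diaPASEF LC-MS/MS. Spectronaut label-free quantities were normalised to the global median, and values are average log2 ratios of fragment over vehicle from an unpaired t-test. Only proteins with ≥2 unique peptides were used.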
# USP22 = target: T2, USP22 (UniProt Q9UPT9)
# T2 sequence (whole entry): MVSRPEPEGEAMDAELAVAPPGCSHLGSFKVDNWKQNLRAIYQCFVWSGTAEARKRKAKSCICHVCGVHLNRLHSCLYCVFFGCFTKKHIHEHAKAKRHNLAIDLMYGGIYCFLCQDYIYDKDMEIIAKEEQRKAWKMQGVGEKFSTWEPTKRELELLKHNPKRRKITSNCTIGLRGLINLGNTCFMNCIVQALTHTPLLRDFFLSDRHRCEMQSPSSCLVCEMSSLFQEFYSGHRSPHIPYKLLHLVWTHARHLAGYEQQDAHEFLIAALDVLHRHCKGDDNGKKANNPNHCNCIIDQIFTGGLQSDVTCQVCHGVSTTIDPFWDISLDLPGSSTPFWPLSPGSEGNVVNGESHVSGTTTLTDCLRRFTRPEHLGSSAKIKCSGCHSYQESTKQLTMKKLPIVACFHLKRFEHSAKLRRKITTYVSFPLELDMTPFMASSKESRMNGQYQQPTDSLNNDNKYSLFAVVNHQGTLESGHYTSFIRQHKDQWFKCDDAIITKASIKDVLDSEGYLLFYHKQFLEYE
# Summary of the method: as §1
# USP24 = USP24 (UniProt Q9UPU5)
# USP24, sequence (Q9UPU5 whole entry): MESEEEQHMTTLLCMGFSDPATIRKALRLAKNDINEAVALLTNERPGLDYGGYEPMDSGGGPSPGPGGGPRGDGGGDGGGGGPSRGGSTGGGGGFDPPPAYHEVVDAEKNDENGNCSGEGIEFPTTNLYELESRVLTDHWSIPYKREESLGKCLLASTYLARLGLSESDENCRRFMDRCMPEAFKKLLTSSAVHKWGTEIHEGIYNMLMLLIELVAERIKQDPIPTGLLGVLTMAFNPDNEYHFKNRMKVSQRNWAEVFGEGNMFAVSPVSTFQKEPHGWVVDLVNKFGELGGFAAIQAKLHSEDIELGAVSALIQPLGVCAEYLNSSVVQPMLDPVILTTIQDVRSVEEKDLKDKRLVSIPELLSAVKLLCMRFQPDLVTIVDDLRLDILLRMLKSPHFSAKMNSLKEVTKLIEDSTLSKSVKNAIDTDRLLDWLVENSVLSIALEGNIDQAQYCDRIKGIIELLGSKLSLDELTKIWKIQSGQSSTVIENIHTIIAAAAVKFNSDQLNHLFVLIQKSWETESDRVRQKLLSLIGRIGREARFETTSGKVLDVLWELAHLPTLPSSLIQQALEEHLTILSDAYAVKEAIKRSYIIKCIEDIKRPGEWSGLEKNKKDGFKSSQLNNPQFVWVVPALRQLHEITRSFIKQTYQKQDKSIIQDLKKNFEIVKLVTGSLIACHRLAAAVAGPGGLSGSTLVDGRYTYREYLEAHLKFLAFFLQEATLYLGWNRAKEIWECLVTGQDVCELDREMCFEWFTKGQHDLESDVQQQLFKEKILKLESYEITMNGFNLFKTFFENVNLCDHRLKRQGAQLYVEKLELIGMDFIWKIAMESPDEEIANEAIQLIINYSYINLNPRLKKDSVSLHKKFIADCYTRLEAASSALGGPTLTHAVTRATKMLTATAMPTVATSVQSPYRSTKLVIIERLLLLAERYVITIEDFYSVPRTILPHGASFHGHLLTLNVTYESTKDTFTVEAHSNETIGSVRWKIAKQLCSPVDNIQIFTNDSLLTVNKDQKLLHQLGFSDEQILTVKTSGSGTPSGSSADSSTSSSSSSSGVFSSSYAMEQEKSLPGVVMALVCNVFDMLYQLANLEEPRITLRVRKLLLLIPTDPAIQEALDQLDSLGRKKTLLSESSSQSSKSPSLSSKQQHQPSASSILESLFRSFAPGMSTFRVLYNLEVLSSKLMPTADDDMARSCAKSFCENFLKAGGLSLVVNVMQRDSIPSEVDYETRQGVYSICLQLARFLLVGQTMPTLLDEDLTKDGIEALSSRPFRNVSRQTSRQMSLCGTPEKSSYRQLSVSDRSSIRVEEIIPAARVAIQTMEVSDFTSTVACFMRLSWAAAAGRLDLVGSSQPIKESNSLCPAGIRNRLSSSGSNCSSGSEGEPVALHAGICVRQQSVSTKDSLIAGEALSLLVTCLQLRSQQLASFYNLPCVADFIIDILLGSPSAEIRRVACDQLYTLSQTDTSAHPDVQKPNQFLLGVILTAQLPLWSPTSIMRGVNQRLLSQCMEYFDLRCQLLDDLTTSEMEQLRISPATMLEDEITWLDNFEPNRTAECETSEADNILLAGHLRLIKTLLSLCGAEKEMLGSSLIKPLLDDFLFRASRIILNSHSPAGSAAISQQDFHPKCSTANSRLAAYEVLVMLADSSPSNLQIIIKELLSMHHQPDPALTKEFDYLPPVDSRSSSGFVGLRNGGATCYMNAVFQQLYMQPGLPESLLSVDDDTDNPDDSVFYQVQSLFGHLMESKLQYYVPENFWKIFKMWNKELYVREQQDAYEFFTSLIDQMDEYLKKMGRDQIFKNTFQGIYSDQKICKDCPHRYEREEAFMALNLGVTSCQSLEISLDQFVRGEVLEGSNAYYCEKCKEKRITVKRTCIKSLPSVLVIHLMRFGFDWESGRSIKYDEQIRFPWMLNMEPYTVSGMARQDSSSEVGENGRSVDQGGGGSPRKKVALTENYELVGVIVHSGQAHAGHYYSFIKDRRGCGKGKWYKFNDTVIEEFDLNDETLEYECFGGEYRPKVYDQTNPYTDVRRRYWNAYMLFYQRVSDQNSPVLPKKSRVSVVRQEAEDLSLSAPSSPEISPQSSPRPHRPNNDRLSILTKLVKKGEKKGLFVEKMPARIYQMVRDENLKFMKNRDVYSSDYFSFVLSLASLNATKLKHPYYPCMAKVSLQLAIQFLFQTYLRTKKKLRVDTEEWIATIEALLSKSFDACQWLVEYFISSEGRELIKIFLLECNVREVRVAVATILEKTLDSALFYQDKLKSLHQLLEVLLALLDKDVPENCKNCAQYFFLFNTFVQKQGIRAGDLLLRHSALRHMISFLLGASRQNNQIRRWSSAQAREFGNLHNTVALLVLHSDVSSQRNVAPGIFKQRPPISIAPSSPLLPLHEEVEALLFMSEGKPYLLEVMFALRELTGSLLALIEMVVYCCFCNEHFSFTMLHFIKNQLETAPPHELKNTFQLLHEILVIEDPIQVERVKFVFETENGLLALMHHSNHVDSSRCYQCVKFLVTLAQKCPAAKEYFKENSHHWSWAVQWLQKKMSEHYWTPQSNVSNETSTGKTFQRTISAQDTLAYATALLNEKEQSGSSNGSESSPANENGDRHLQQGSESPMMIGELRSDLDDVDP
# Summary of the method: as §1
# USP25 = target: T3, USP25 (UniProt Q9UHP3)
# T3 sequence (whole entry): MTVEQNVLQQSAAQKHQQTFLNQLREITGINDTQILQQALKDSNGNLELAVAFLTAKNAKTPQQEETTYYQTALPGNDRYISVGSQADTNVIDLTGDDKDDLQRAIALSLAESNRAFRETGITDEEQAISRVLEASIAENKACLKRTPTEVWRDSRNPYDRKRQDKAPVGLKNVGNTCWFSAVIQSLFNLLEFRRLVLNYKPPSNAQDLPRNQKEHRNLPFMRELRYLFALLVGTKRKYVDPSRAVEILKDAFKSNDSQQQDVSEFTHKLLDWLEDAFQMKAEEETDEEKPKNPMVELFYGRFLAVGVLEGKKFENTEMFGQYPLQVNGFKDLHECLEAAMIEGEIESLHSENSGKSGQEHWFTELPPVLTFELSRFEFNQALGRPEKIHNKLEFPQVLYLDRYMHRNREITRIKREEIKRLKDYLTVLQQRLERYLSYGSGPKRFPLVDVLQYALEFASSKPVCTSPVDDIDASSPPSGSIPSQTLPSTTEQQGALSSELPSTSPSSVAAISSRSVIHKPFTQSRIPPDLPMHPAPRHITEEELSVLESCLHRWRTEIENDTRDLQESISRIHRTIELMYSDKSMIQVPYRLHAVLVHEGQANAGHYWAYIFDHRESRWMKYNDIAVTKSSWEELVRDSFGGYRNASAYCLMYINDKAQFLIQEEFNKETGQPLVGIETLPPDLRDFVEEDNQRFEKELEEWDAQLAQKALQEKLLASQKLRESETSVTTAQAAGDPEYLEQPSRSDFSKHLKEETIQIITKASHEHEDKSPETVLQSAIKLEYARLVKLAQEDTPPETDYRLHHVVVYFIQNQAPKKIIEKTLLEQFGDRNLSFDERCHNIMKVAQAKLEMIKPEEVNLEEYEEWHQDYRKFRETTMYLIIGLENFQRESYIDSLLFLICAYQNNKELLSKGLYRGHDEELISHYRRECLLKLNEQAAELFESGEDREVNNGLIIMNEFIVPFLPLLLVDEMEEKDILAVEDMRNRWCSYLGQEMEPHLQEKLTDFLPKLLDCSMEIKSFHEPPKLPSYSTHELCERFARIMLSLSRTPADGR
# Summary of the method: as §1
# USP28 = target: T4, USP28 (UniProt Q96RU2)
# T4 sequence (whole entry): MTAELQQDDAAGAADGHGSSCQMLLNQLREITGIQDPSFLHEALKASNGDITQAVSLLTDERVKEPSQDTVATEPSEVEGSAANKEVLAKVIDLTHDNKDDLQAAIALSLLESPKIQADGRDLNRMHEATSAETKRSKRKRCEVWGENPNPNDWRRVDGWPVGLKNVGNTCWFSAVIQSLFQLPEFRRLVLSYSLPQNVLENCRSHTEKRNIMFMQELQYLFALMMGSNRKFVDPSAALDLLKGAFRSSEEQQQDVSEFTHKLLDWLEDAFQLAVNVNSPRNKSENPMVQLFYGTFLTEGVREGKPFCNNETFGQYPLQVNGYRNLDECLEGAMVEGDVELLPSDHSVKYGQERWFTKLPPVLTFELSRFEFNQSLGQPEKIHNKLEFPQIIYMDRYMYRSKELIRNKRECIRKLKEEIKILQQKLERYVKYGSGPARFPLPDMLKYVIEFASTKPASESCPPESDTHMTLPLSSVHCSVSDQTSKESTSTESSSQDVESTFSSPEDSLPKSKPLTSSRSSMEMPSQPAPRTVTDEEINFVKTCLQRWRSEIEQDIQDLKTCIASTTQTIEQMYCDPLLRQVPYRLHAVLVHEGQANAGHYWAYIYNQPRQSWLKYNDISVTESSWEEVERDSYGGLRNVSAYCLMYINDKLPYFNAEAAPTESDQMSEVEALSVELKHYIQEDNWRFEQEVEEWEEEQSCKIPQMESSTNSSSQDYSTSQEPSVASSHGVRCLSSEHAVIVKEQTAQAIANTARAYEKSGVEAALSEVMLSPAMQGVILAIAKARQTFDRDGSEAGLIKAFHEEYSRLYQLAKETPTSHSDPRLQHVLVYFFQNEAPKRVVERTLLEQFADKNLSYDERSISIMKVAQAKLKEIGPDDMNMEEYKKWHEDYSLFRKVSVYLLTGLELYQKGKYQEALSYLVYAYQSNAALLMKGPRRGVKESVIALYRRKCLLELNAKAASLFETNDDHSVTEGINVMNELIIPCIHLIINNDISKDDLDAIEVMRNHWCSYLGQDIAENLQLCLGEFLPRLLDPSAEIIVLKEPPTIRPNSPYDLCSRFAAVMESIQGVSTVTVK
# Summary of the method: as §1
compound,measurement,setting,value
CN(C)C(=O)c1ccc(NC(=O)CCl)cc1,log2 ratio of Biotin-Ahx-Ub-VS probe labelling,USP19,-0.166
same,log2 ratio of Biotin-Ahx-Ub-VS probe labelling,USP22,-0.0455
same,log2 ratio of Biotin-Ahx-Ub-VS probe labelling,USP24,-0.00912
same,log2 ratio of Biotin-Ahx-Ub-VS probe labelling,USP25,-1.1 (active)
same,log2 ratio of Biotin-Ahx-Ub-VS probe labelling,USP28,-1.47 (active)
